From PubChem BioAssay AID720518 (National Center for Advancing Translational Sciences (NCATS), 2013)
Inconclusive results are not listed. A call without a number means that no potency is given here. Active and inactive are the calls of the source. The call rests on the fitted dose curve.

Assay: qHTS for Inhibitors of Cell Surface uPA Generation: Wild-type Protective Antigen (WT-PrAg) Counterscreen for Cherry-picked Compounds
Potency means the concentration at half of the fitted maximal effect.

SMILES	Potency
Cc1ccc(S(=O)(=O)N2CCC(C)CC2)cc1	inactive
Cc1ccc(-c2cc(C(=O)NCC3CCCO3)no2)cc1 (stereo not given)	inactive
Cc1ccn(CCC(=O)N2CCc3ccccc32)n1	inactive
Cc1ccc(S(=O)(=O)N2CCC(C(=O)OC(C)C(=O)NC3CCCCC3C)CC2)cc1 (stereo not given)	inactive
CC(C)CCN1C(=O)c2ccc(-c3nc4ccccc4c(=O)o3)cc2C1=O	inactive
COCC(=O)N1CCC(n2nccc2NC(=O)c2ccccc2OC)CC1	inactive
COC(=O)c1ccccc1NC(=O)Nc1nnc(N2CCCCC2C)s1 (stereo not given)	58.5 µM (active)
Cc1ccc(Cl)cc1NC(=O)c1ccccc1OCC(=O)N1CCOCC1	inactive
CCOC(=O)c1c(NC(=S)NC)sc2c1CCCC2	inactive
Cn1nc(N2CCN(S(=O)(=O)c3ccccc3)CC2)c(=O)n(C)c1=O	inactive
COc1cc(C2/C(=C(\O)c3ccc4c(c3)CC(C)O4)C(=O)C(=O)N2CC2CCCO2)cc(OC)c1OC (stereo not given)	inactive
Cc1noc(C)c1COc1ccc(C(=O)N2CCN(S(=O)(=O)c3ccc(Cl)cc3)CC2)cc1	inactive
O=C(N/N=C/c1cccs1)c1ccco1	inactive
Cc1ccc(C)c(N2N=C(C(=O)N(CC(C)C)c3c(N)n(Cc4ccccc4)c(=O)[nH]c3=O)CCC2=O)c1	inactive
COc1ccc(CCNC(=O)COC(=O)CNS(=O)(=O)c2ccc(SC)c([N+](=O)[O-])c2)cc1	inactive
